# Screening results deposited in PubChem by National Center for Advancing Translational Sciences (NCATS).
# BAZ2B block: blocks human BAZ2B | Q9UIF8 | AlphaScreen BAZ2B-H3K14Ac peptide displacement | Potency, µM (titrated, usually from 114 µM), inactives show at the highest dose activity change, negative = inhibition, hits mostly inhibitors | actives 4.4% (n = 360,000) | AID 504333; note: % is set by controls: 0 for no effect and ±100 for the full control effect; nearly all actives have a fitted effect of over 60% in size
#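 Protein-peptide AlphaScreen: BAZ2B 50 nM, b-H3K14Ac 50 nM, 1x PBS pH 7.4 + 0.01% Tween-20. Preincubation 30 min RT; cpd 30 min RT (top 110 uM); beads 20 min RT, light-protected.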
# Sfp inh: Sfp phosphopantetheinyl transferase inhibition. Q9F4F7. Biochemical Sfp PPTase activity, qHTS. Potency, µM, inactives show largest response in the series, negative = inhibition, usual class: inhibitors. actives 3.5% (n = 310,000). AID 1490;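 note: the enzyme is Sfp with the accession as filed and its product quenches rhodamine fluorescence; 0% = enzyme reaction without inhibitor and -100% = no enzyme wells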
#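 Buffer: 50 mM Hepes-Na pH 7.6, 10 mM MgCl2, 0.01% Nonidet P-40, 0.01% BSA. Enzyme 15 nM, pre-exposed to compound 15 min; substrates then added and fluorescence change tracked over 30 min.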
# HP1b binding inh: HP1-beta chromodomain-methylated histone interaction inhibition; P83916; AlphaScreen HP1-beta / biotin-H3K9me3 peptide binding; Potency, µM (doses to about 114 µM), for the others: at the highest dose activity change, negative = inhibition, actives largely listed as inhibitors; actives 0.56% (n = 390,000); note: nearly all actives have a fitted effect of over 70% in size
#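 Compound inhibition of the preformed complex between 50 nM HP1-beta and 50 nM biotinylated H3K9me3 peptide was read by AlphaScreen. Buffer was PBS pH 7.4 with 0.01% Tween-20. Incubations ran 30 min at room temperature, with 10 ug/mL donor/acceptor beads.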
# G9a block: inhibitors of human histone lysine methyltransferase G9a; Potency, µM (doses to about 102 µM), for the others: at the highest dose activity, negative = inhibition, hits mostly inhibitors; actives 8.8% (n = 350,000); G9a H3K9 monomethylation, AlphaScreen, 2 h; note: % is set by controls: 0 for no effect and ±100 for the full control effect; nearly all actives have a fitted effect of over 75% in size
#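 Chemiluminescent proximity detection of H3K9 monomethylation, read after 10 min bead incubation in the dark. Reaction: 20 nM G9a, 500 nM biotin-H3K9 peptide, 20 uM SAM cofactor, 2 h, room temperature, following 15 min enzyme-compound preincubation.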
# L3MBTL1 inh: blocks human L3MBTL1. Q9Y468. AlphaScreen L3MBTL1–H3K9me1 peptide binding. actives 0.66% (n = 230,000). AID 485360. Potency, µM (titrated, usually from 57.1 µM), for inactives: top-dose activity, negative = inhibition, most hits filed as inhibitors; note: % is set by controls: 0 for no effect and ±100 for the full control effect; nearly all actives have a fitted effect of over 60% in size
# Target sequence (Q9Y468 whole entry, looked up): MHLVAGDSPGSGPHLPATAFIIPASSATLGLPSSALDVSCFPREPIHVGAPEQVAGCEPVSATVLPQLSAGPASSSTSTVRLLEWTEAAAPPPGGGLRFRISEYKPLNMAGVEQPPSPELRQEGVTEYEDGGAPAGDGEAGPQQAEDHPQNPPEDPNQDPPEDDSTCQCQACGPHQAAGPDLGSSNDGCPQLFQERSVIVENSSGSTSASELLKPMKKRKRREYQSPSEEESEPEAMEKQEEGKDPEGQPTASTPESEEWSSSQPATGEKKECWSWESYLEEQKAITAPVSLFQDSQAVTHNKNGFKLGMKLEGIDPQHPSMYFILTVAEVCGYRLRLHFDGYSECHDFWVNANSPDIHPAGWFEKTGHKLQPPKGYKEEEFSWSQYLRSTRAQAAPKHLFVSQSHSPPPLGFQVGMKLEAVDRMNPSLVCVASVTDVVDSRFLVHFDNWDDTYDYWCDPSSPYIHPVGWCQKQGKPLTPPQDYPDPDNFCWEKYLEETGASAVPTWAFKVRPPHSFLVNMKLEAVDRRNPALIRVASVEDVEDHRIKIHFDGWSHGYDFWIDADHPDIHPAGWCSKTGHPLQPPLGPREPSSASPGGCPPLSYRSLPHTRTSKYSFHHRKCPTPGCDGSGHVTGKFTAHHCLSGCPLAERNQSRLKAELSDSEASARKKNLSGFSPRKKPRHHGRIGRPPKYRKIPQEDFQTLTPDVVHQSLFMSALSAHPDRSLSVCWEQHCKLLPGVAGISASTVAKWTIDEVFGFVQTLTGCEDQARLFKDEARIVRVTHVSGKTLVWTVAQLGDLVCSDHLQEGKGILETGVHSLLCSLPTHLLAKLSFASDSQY
#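 First, the protein-peptide complex forms for 30 min at room temperature (L3MBTL1 50 nM, biotinylated H3K9me1 peptide 75 nM). Next, compounds are pin-transferred and incubated 30 min. Finally, AlphaScreen beads are added and read after 30 min.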
# JMJD2A Tudor inh: inhibitors of human JMJD2A Tudor domain; O75164; AlphaScreen JMJD2A-Tudor / H3K4me3 peptide binding; Potency, µM (titrated, usually from 114 µM), without a hit: top-dose activity change, negative = inhibition, actives largely listed as inhibitors; actives 4.4% (n = 390,000); note: % is set by controls: 0 for no effect and ±100 for the full control effect; nearly all actives have a fitted effect of over 50% in size
# Numbers without * were called inactive; ? = inconclusive; . = no result given; ! = not active in a repeat; [ ] = dose if it differs, or a comment. Most compounds without a hit are left out; they make up all but 12% or so of the library. Calls come from the whole dose curve; as a rule, active = well fitted curve in the direction sought with a large enough effect; inconclusive = small, poorly fitted or top-dose-only effect, or another doubt; inactive = no such curve, though single readings can be large; an effect the other way counts as inactive or inconclusive. Potency is the fitted concentration of half-maximal effect.
SMILES,BAZ2B block,Sfp inh,HP1b binding inh,G9a block,L3MBTL1 inh,JMJD2A Tudor inh
CC1CCN(C2=NN3C(=N)/C(=C\c4ccc(OC(=O)c5ccco5)cc4)C(=O)N=C3S2)CC1,-37%,12%,4%,17%,-6%,?
NC(=O)C1CCN(c2oc(-c3ccccc3F)nc2S(=O)(=O)c2ccc(Cl)cc2)CC1,-25%,?,53%,?,4%,-20%
COc1ccc(C2/C=C\CN(CC(C)C)CC(=O)N2Cc2cccc(F)c2)cc1 (configuration not stated),.,?,34%,32µM*,0%,-36%
Cc1ccc(C)c(S(=O)(=O)c2nnn3c2nc(N2CCCC2)c2sccc23)c1,-15%,.,29%,4%[59 µM],.,-7%
O=C(O)c1ccc2ncsc2c1,20µM*,3%,-23%,?,10µM*,20µM*
CCCCn1nnnc1SCC(=O)Nc1ccc(F)cc1,5%,7%,56%,1%,-7%,-1%
CCCCNC(=O)NS(=O)(=O)c1ccc(CO)cc1,.,7%,.,.,.,.
CCOc1ccc(NC(=O)Cn2cc(C(=O)c3ccccc3)c(=O)c3cc4c(cc32)OCCO4)cc1,-13%,.,42%,-35%[59 µM],.,-13%
Cn1c(N)c(C(=O)COC(=O)Cc2ccsc2)c(=O)n(C)c1=O,32%,-6%,23%,45µM*,7%,-8%
Cc1ccc(CNC(=O)C(=O)NCC(c2ccc3c(c2)OCO3)N2CCOCC2)cc1 (configuration not stated),1%,.,13%[57 µM],2%[59 µM],.,-8%
CSC(=S)N/N=C/c1ccccc1,13µM*,8%,-4%,-1%,-29%,?
COc1ccc(NC(=O)/C(Cl)=C(/Cl)S(=O)Cc2ccccc2)cn1 (configuration not stated),10%,40µM*,49%,11µM*,.,-9%
CN(C)C(=O)COc1ccc(S(=O)(=O)c2ccc(OCC(=O)N(C)C)cc2)cc1,-2%,-1%,38%,50µM*,.,-11%
NC(=O)C1CCN(c2nc(-c3ccc(F)cc3)cs2)CC1,56µM*!,.,29%,-24%[12.7 µM],?,-18%
CCn1ccc2cc(S(=O)(=O)N3CCCN(C(=O)NCCOC)CC3)ccc21,5%,.,26%[57 µM],-4%[59 µM],.,5%
Cc1ccc(C(=O)NNC(=O)/C=C\C(=O)O)cc1,?,?,40%,50µM*,.,-12%
COc1ccccc1N1C(=O)CC(Nc2ccc(N3CCOCC3)cc2)C1=O (configuration not stated),?,79µM*,?,?,-14%,?
O=S(=O)(Nc1ccc(N=Nc2ccc(O)c3ccccc23)cc1)c1ccccc1,40µM*,?,40µM*,?,?,25µM*
Cc1ccccc1N(C(=O)c1csnn1)C(C(=O)NC(C)(C)C)c1cccs1 (configuration not stated),-27%,10%,?,-30%,-17%,10µM*
Cc1cc(C)c(NC(=O)/C(=C/c2ccco2)c2ccccc2)c(C)c1,-36%,35µM*,-3%,45µM*,.,-33%
NC(=O)c1c(NC(=O)c2cc(-c3ccc(F)cc3)on2)sc2c1CCCC2,-13%,.,-23%,1.8µM*,.,-31%
Cc1cccc(NC(=O)CSCC(=O)Nc2ccc(S(=O)(=O)N3CCCCC3)cc2)c1,-2%,.,49%,32µM*,3%,-14%
O=C(Nc1ccccc1)N1CCCC2(CCNCC2)C1,.,-3%,.,5%[12.7 µM],.,.
CCN(CC)S(=O)(=O)c1cccc(NC(=O)COC(=O)/C=C/c2ccco2)c1,50µM*,28µM*,5%,16µM*,?,-15%
Cc1cccc(-[n+]2c(C)cc(C)c3c(=O)[nH]c(=O)[nH]c32)c1,2%,2%,22%,50µM*,-6%,-1%
S=c1[nH]nc(-c2ccccc2)n1/N=C/c1cccc(Br)c1,-2%,10%,17%,-43%[0.501 µM],-2%[2.29 µM],-25%
COc1ccc2[nH]c(-c3ccc(F)cc3F)cc(=O)c2c1,.,5%,.,2%,.,.
O=C(O)c1cc(NCc2cc(O)ccc2O)ccc1O,.,?,?,3.5µM*,.,25µM*
COc1cc(-c2nc3ccc(Cl)cn3c2Nc2ccc3c(c2)OCO3)ccc1O,.,.,?,13µM*,.,32µM*
COc1cccc(Cn2c(=O)cnc3cnc(N4CCN(C)CC4)nc32)c1,.,5%,.,1%[0.501 µM],.,.
